Source: PubChem BioAssay (NCI)
The panel holds about 83,000 compounds, 20% with a hit somewhere; the sample as a whole holds those more often.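 Growth was measured after 48 h exposure to one concentration of compound in 96-well plates. Values under 10 count as active.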 Unmarked numbers belong to inactive results. Calls of active or inactive are those of the source.

These compounds were tested on OVCAR-3 ovarian (assay: NCI-60 one-dose screen, 48 h (100 = growth as untreated, 0 = no growth, -100 = all killed)). Details: 10 µM unless noted.

| SMILES | growth |
| --- | --- |
| Cn1cc(C(=O)c2nc(-c3c[nH]c4ccc(F)cc34)no2)c2cc(F)ccc21 | 97.4% |
| c1ccc(Cn2cc(-c3nc4ccccc4s3)c3cccnc32)cc1 | 95.6% |
| O=[N+]([O-])c1ccccc1/C=N\NC(=S)N/N=C/c1ccccc1[N+](=O)[O-] | -27% (active) |
| Cn1cc(C(=O)c2nc(-c3c[nH]c4ccc(Br)cc34)no2)c2cc(F)ccc21 | 97.2% |
| COc1cccc(-c2nc(SCC(=O)Nc3ccc(C(=O)/C=C/c4ccc(OC)c(OC)c4)cc3)[nH]c(=O)c2C#N)c1 | 83.6% |
| Cc1cc(N2CCN(C)CC2)nc(NC2CCCC(Nc3ccnc4cc(Cl)ccc34)C2)n1 (stereo not drawn) | -18.7% (active) |
| COCCNc1ccc2c3c(cccc13)C(=O)N(CCN(C)C)C2=O | 17.9% |
| FC(F)(F)c1[nH]ncc1-c1nc2ccc3n[nH]c(C#Cc4cccnc4)c3c2c2c1CCCC2 | 54.2% |
| Cc1ccc(/C=C2\SC(=S)N(CC(=O)NCCCN3CCOCC3)C2=O)cc1 | 102% |
| Cc1ncc(C(=O)Nc2ccc(CN3CCN(C)CC3)c(C(F)(F)F)c2)cc1C#Cc1cnc2cccnn12 | -0.593% (active) |
| CC(C)(C)CC(C)(C)c1ccc(OCCOCC[N+](C)(C)Cc2ccccc2)cc1 | -35% (active) |
| O=C1Nc2c(ccc(Cl)c2Cl)/C1=C\c1cc(C(F)(F)F)cc(C(F)(F)F)c1 | -34.2% (active) |
| Cc1cc2c3ccccc3ccc2[n+]2ccccc12 | 27.1% |
| COc1ccc(C2C(C#N)=C(N)Oc3n[nH]c(-c4cccs4)c32)cc1I (stereo not drawn) | 91.7% |
| COc1ccc(-n2nc(C)c3c(Nc4ccc(NC(=O)Nc5cc(C(F)(F)F)ccc5F)cc4)ncnc32)cc1 | 25.2% |
| CC1=CC(C)(C)Nc2ccc(Cc3ccc4c(c3)C(C)=CC(C)(C)N4)cc21 | 97.4% |
| Clc1ccc2c(NCCNc3nc(N4CCCCC4)nc4ccccc34)ccnc2c1 | -64.7% (active) |
| Cc1ccc(C(SCC(N)C(=O)O)(c2ccccc2)c2ccc(C)cc2)cc1 (stereo not drawn) | -48% (active) |
| CCN1CCN(c2nc(NCCNc3ccnc4cc(Cl)ccc34)c3ccccc3n2)CC1 | 8.7% (active) |

| SMILES | growth |
| --- | --- |
| CCN(CC)S(=O)(=O)c1ccc(OC)c(NC(=O)c2[nH]c(C)c3c2CCCCC3=O)c1 | 39% |
| CCCc1cc(=O)n2c(C(=O)Nc3cccc(C(=O)OCC)c3)c(C(=O)Nc3ccc(F)cc3)sc2n1 | -4.26% [30 µM] (active) |
| OC(COc1cccc2ccccc12)CN1CCN(c2ccccc2Cl)CC1 (stereo not drawn) | 101% |
| Clc1ccc2nc3nc4ccc[nH]c4cc3c2c1 | 83.1% |
| CN(C)C(=S)N=Nc1c(O)[nH]c2ccccc12 | 3.86% (active) |
| Cc1cn2c(/C=C3/C(=O)Nc4c3ccc3ccccc43)c(C(F)(F)F)nc2s1 | -1.83% (active) |
| COc1ccc(C(=S)N2CCN(c3cccc(Cl)c3)CC2)cc1 | 112% |
| C#CCOc1ccc2ncnc(Nc3cccc(CNC(=O)CCl)c3)c2c1 | 29.3% [8.25 µM] |
| O=c1c2c3c(sc2nc(N/N=C/c2cn(-c4ccccc4)nc2-c2ccc(Cl)cc2)n1Cc1ccccc1)CCCC3 | 106% |
| O=C(CN1C(=O)/C(=C/c2ccc(Cl)cc2)SC1=S)NCCCN1CCOCC1 | 101% |
| CN(C)c1ccc(NC(=O)c2ccc(/C=C/C(=O)c3ncc[nH]3)cc2)cc1 | 25.7% |
| CN1CCN=C1c1ccc(NC(=O)c2ccc(C(=O)Nc3ccc(C4=NCCN4C)cc3)cc2)cc1 | 109% |
| O=c1cc(CSc2nnc(SCc3cc(=O)oc4c3ccc3ccccc34)o2)c2ccc3ccccc3c2o1 | 105% |
| Oc1ccccc1-c1nnc(CNc2ccc(Cl)cc2)o1 | 26.1% |
| CCN(CC)c1ccc(/C=N\NC(=O)/C=C/C=C/c2ccc3c(c2)OCO3)c(O)c1 | 4.95% (active) |
| O=C(Cc1ccc(/C=C/C(=O)c2ncc[nH]2)cc1)Nc1ccc(F)cc1 | 2.36% (active) |
| CSc1ccc(-c2n[nH]nc2-c2cc3ccccc3s2)cc1 | 26.5% |
| CC(C)(C)N1CCC1CN (stereo not drawn) | 103% |
| Cc1cc(N2CCCCCC2)nc(NC2CCCC(Nc3ccnc4cc(Cl)ccc34)C2)n1 (stereo not drawn) | -78.6% (active) |
